For 40 compounds, outcome and fluorescence, % of fluorescent control results are on record in PubChem BioAssay (Tox21).

Structures are written as SMILES. A number with no mark means an inactive call. Activity calls are given as the source filed them. Calls follow the shape of the dose curve; as a rule, active = well fitted curve in the direction sought with a large enough effect in the repeat runs; inconclusive = weak or mixed curves; inactive = flat fitted curve, though single readings scatter.
% is scaled to controls: 0 for no effect and ±100 for the full control effect.

A short description of this experiment: qHTS assay to test for compound auto fluorescence at 460 nm (blue) in HepG2 cells (AID 720687). Conditions: autofluorescence 405/460 nm, 1 h; series mostly up to 91.3 µM. An excerpt:
U.S. Tox21 Program National Center for Advancing Translational Sciences [NCATS] NIH Chemical Genomics Center [NCGC] U.S. Environmental Protection Agency [EPA] National Institutes of Environmental Health Sciences [NIEHS] National Toxicology Program [NTP] U.S. Food and Drug Administration [FDA] Tox21 Assay Overview: Compound auto fluorescence often interferes with screening of the compound library against various biological targets and signaling pathways. Some of these compounds may have fluorophoric properties. Such properties may interfere with the assay outputs resulting in false positives and/or negatives. To decrease such complications and ensure the compound activities are relevant in terms of biological response, the Tox21 10K compound library was screened for auto fluorescence. From the fluorophores used as reporter signals in our screening assays, the auto fluorescence equivalencies of compounds against three fluorophores have been evaluated: Triamterene, Fluorescein and Rose Bengal sodium for blue, green and red fluorescence, respectively. The fluorescence intensities were measured using Excitation/Emission wavelengths at 405/460nm, 485/535nm and 540/590nm for blue, green and red labels, respectively. This assay includes the blue fluorescence data.
Tox21 Assay Protocol Summary: 2,000 HepG2 cells in 5 uL of culture medium (MEM containing 10% FBS) per well were dispensed into black wall/clear bottom 1536-well plates using a Multidrop Combi Dispenser (ThermoFisher Scientific, Waltham, MA). The assay plates were incubated overnight at 37 C to allow cell attachment to the well bottom, followed by the transfer of 23 nL compound or DMSO vehicle by a pintool work station (Kalypsys , San Diego, CA). After the assay plates were incubated for 1 hr at 37 C and 5% CO2, fluorescence intensities in the assay plates were measured by an Envision (PerkinElmer, Shelton, CT) plate reader using three labels for measuring blue, green and red fluorescence at […] 460, 535 and 590 nm respectively.
A general note: Quantitative high-throughput screening tests each substance at several concentrations.
For `C=C(C)[C@@H]1CC[C@@H](C)C[C@@H]1O`, the compound was called inactive.
`O=C1c2ccccc2-c2ccccc21`: the outcome was inactive.
For `CC(C)(C)c1ccc(C=O)cc1`, the outcome was inactive.
The same measure, in the same setting: in the case of `C=C[C@@H](C)CCC=C(C)C` it was “inactive”.
The same measure, in the same setting: in the case of `CC(=O)OC(C)c1ccccc1` (stereo not given) it was “inactive”; in that of `OC(CCN1CCCCC1)(c1ccccc1)c1ccccc1`, “inactive”; in that of `CO[Si](CCCS)(OC)OC`, “inactive”.
Consider `CCCCC(CC)COC(=O)c1ccccc1` (stereo not given), for which the call was inactive.
The same measure, in the same setting: then `CCCC(C)CC` (stereo not given), with “inactive”.
Take `CCCCCCCCCCCCCCCCI`: the fluorescence, % of fluorescent control was 0.151% [at 18.6 µM].
On to `Cc1ccccc1C`, for which the call was inactive.
Consider `C[C@@H]1C[C@H]2[C@@H]3C[C@H](F)C4=CC(=O)C=C[C@]4(C)[C@@]3(F)[C@@H](O)C[C@]2(C)[C@@]1(O)C(=O)CO`, for which the fluorescence, % of fluorescent control is -0.0249% [at 18.6 µM].
Turning to `CC(C)(C)NCCO`, the result was inactive.
For `O=C(O)/C=C/c1ccccc1`, the result was inactive.
The same measure, in the same setting: in the case of `CCOC(=O)CC#N` it was “inactive”.
Consider `O=C(O)C(=O)Nc1cccc(-c2nn[nH]n2)c1`, for which the call was inactive.
The same measure, in the same setting: in the case of `C=CCOC(=O)c1ccc(C(=O)OCC=C)c(C(=O)OCC=C)c1` it was “inactive”; in that of `CCCCCCCCCCC`, “inactive”; in that of `Nc1c(NC/C=C\COc2cc(CN3CCCCC3)ccn2)c(=O)c1=O`, “inactive”.
In the case of `NCCc1ccn[nH]1`, the fluorescence, % of fluorescent control is -0.0013% [at 18.6 µM].
Regarding `O=CO`, the fluorescence, % of fluorescent control was 0.0876% [at 9.17 µM].
Take `COC(/C=C(\C)CCC=C(C)C)OC`: the call was inactive.
As to `O=c1cc(O)c(Cl)c[nH]1`, the call was inactive.
As for `CC(Cl)COP(=O)(OCC(C)Cl)OCC(C)Cl` (stereo not given), the compound was called inactive.
As for `C1=CCC(c2ccccc2)CC1` (stereo not given), the compound was classed as inactive.
`CC(C)c1ccccc1O`: the compound was called inactive.
Turning to `CO[Si](CCCCl)(OC)OC`, the compound was classed as inactive.
Consider `NS(=O)(=O)c1cc2c(cc1Cl)NC(CC1CCCC1)NS2(=O)=O` (stereo not given), for which the fluorescence, % of fluorescent control is 0.11% [at 18.6 µM].
Regarding `CNC(=O)C(c1ccccc1)c1ccccc1`, the result was inactive.
Take `CCC1Nc2cc(Cl)c(S(N)(=O)=O)cc2S(=O)(=O)N1` (stereo not given): the compound was called inactive.
Take `Nc1ccc(S(=O)(=O)Nc2ccccn2)cc1`: the fluorescence, % of fluorescent control is 0.149% [at 18.6 µM].
Consider `C=C[Si](C)(C)O[Si](C)(C)C=C`, for which the outcome was inactive.
The same measure, in the same setting: in the case of `CCCCC(CC)C(=O)OC(C)C` (stereo not given) it was “inactive”; in that of `O=c1[nH]c(=O)c2[nH]c(=O)[nH]c2[nH]1`, “inactive”.
On the same count and under the same terms, then `CC(C)COC(=O)/C=C/c1ccccc1`, with “inactive”.
In the case of `CCCCC(=O)N(C)C`, the outcome was inactive.
The same measure, in the same setting: then `CCCCCCCCOC(C)=O`, with “inactive”; and `CCc1nccnc1C`, with “inactive”.
Take `C=CCOc1c(Br)cc(Br)cc1Br`: the compound was called inactive.
Turning to `CCC(C)N` (stereo not given), the compound was classed as inactive.
